A selection: hits, their analogues and other compounds. The true share with any hit is near 15%.
TDP1 cell noCPT: qHTS for Inhibitors of human tyrosyl-DNA phosphodiesterase 1 (TDP1): qHTS in cells in absence of CPT. Potency, µM (top dose mostly 46.2 µM), for the others: at the top dose activity change, negative = growth inhibition, most hits filed as inhibitors. 15% of 420,000 active. DT40 Tdp1-/- hTDP1 cells, no CPT, ATP luminescence, 48 h; further: nearly all actives have a fitted effect of over 55% in size
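Compound effects on proliferation are scored in DT40 Tdp1-/-;hTDP1 cells in the absence of CPT. ATP levels (CellTiter-Glo luminescence) are recorded after a ≥48 hr, 37 °C incubation.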
VP16 counter: VP16 counterscreen qHTS for inhibitors of ROR gamma transcriptional activity | 3.5% of 310,000 active | AID 2546, 2010 | Drosophila S2 Gal4-VP16 UAS-luciferase, luminescence, 20 h | Potency, µM (top dose mostly 53.6 µM), for the others: at the highest dose activity, negative = inhibition, usual class: inhibitors;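 further: Gal4-VP16 expression switched on by copper sulfate through the metallothionein promoter; nearly all actives have a fitted effect of over 50% in size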
ELG1 repair inh: qHTS screen for small molecules that inhibit ELG1-dependent DNA repair in human embryonic kidney (HEK293T) cells expressing luciferase-tagged ELG1; HEK293T ELG1-luciferase reporter, luminescence, 16 h; DNA damage induced by 5-fluorouridine; Potency, µM (top dose mostly 46.1 µM), inactives show at the highest dose activity change, negative = inhibition, most hits filed as inhibitors; 2.3% of 330,000 active; further: nearly all actives have a fitted effect of over 55% in size
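HEK293T cells expressing luciferase-tagged ELG1 (2,000/well) received 5-Fluorouridine plus compound or DMSO for 16 hr at 37 °C. Luciferase was read by ONE-Glo luminescence after 30 min at room temperature.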
RORgamma inh: qHTS for inhibitors of ROR gamma transcriptional activity. Drosophila S2 Gal4-RORgamma UAS-luciferase reporter, 20 h. Potency, µM (doses to about 53.6 µM), inactives show at the top dose activity change, negative = inhibition, hits mostly inhibitors. 5.4% of 310,000 active; further: nearly all actives have a fitted effect of over 60% in size
Target sequence (P51450 whole entry, looked up, the tested form may be a part): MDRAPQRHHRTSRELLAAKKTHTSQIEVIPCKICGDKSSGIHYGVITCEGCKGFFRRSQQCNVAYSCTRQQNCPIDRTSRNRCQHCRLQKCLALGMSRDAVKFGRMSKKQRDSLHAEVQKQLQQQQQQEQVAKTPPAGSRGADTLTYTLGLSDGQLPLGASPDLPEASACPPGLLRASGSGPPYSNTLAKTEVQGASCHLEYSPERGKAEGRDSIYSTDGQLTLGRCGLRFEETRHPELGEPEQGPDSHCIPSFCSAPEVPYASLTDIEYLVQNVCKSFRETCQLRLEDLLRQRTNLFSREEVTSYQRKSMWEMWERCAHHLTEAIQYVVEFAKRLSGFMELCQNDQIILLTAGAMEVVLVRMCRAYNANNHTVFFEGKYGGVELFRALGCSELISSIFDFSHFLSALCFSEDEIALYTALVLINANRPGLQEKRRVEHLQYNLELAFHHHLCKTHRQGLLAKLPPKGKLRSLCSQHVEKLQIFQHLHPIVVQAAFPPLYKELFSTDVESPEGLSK
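Read-out: Photinus luciferase luminescence; inhibitors lower reporter signal. Insect Schneider cells with Gal4-ROR gamma fusion under metallothionein promoter, UAS reporter; 700 uM final copper sulfate induction, 20 hr, ambient temperature.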
DT40 TDP1 CPT: qHTS for Inhibitors of human tyrosyl-DNA phosphodiesterase 1 (TDP1): qHTS in cells in presence of CPT; chicken DT40 Tdp1-/-;hTDP1 cells + 20 nM CPT, ATP luminescence, 48 h; Potency, µM (highest dose often 46.2 µM), for inactives: top-dose activity change, negative = growth inhibition, most hits filed as inhibitors; 12% of 420,000 active; AID 686979, 2013; further: nearly all actives have a fitted effect of over 55% in size
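Chicken DT40 Tdp1-/- cells stably complemented with human TDP1 were seeded at 400 cells/well in medium containing 20 nM camptothecin, exposed to pin-transferred compounds, and grown at 37 °C for at least 48 hr. Viability was read as ATP luminescence.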
12-LOX inh: Primary qHTS assay for inhibitors of human arachidonate 12S-lipoxygenase (ALOX12): Round 2; Polyunsaturated fatty acid lipoxygenase ALOX12 (Homo sapiens), P18054; purified 12hLO, xylenol orange hydroperoxide absorbance; Potency, µM (titrated, usually from 108 µM), for inactives: top-dose activity change, negative = inhibition, actives largely listed as inhibitors; 1.1% of 580,000 active; AID 1671190, 2021
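Purified human 12hLO at 150 nM in 25 mM Hepes, 0.01% Triton X-100, pH 7.0, preincubated 15 min at room temperature with compound. Reaction started with 40 uM arachidonic acid, 30 min at room temperature. Hydroperoxide measured by Fe-xylenol orange, 573/405 nm absorbance ratio.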
Starred values were filed as active, the others as inactive; ? = inconclusive; . = not tested or not shown; ! = not confirmed by another sample; [ ] = dose if it differs, or a comment. The call rests on the fitted dose curve; in most records, active means well fitted curve in the direction sought with a large enough effect; inconclusive means small, poorly fitted or top-dose-only effect, or another doubt; inactive means no such curve, though single readings can be large; an effect the other way counts as inactive or inconclusive. On the % scale 0 is the no-effect control and ±100 the full control effect; potency means the concentration at half of the fitted maximal effect.

SMILES	TDP1 cell noCPT	VP16 counter	ELG1 repair inh	RORgamma inh	DT40 TDP1 CPT	12-LOX inh
CC(C)(C)N(NC(=O)Nc1ccc(F)cc1)C(=O)c1ccccc1	-14%	-3%	7%	-16%	-6%	-23%
CCCOc1cccc(C(=O)Nc2ccc(OCCC)c3ncccc23)c1	.	.	.	.	.	28%
CCOC(=O)c1[nH]c2ccc(F)cc2c1NC(=O)CN1CCN(C/C=C/c2ccccc2)CC1	?	?	?	?	?	-2%
CCc1ccc(NC(=O)CCS(=O)(=O)c2cc(-c3cc(C)no3)ccc2OC)cc1	.	.	.	.	.	7%
CCCCn1cnc2c(SCc3ccc([N+](=O)[O-])cc3)nc(N)nc21	?	.	.	.	15µM*	-2%
CC(NC(=O)CSc1nc2ccccc2o1)c1ccccc1 (configuration not stated)	.	.	.	.	.	37%
CCOC(=O)N1CCN(S(=O)(=O)c2ccc(C)cc2)C1c1ccccc1 (configuration not stated)	?	1%	26µM*	11%	?	1%
COC(=O)c1c(C)oc2ccc(N(C(C)=O)S(=O)(=O)c3ccccc3)cc12	-105%	?	-22%	?	15µM*	-9%
COCc1nnc(NC(=O)CSc2ccccc2)s1	-13%	-27%	1%	?	-4%	-33%
Nc1cc(-c2ccncc2)c[nH]c1=O	16µM*!	?	?	25%	?	-4%
CCN(CC)CCCNc1oc(-c2cccc(Cl)c2)nc1C#N	23µM*	-9%	24%	-27%	?	-12%
CC1CCN(CCCCOc2ccccc2F)CC1	15µM*	-12%	2%	-18%	?	-18%
Cc1cccc(NC(=O)c2cc3ccccc3oc2=O)c1	-3%	?	?	2.8µM*	3%	?
CCOC(=O)c1c(C)[nH]c(C)c1S(=O)(=O)N1CCCC(C(=O)N2CCN(c3cccc(Cl)c3)CC2)C1 (configuration not stated)	21µM*	.	.	.	21µM*	-26%
CCOC(=O)c1sc(NC(=O)/C=C/c2cnn(CC)c2C)c(C(=O)OCC)c1C	21µM*	?	?	13%	?	?
O=C(Cn1ncc2ccccc21)N1CCN(c2cccc(C(F)(F)F)c2)CC1	?	-7%	-16%	12%	?	-9%
CC1(C)CC2(OC2c2ccccc2[N+](=O)[O-])C(=O)c2ccccc21 (configuration not stated)	18µM*	.	.	.	16µM*	-21%
CCC1CCCCN1C(=O)Cn1c(=O)n(-c2cc(C)cc(C)c2)c(=O)c2sccc21 (configuration not stated)	.	.	.	.	.	5%
N#C/C(=C\c1ccc(OCc2ccc(Cl)c(Cl)c2)cc1)C(=O)c1ccccc1	.	.	.	.	.	-62%
O=S(=O)(NC1CCc2nnc(C3CC3)n2CC1)c1cccnc1 (configuration not stated)	.	.	.	.	.	31%
CCCC(=O)NC(c1ccccc1)c1ccc2cccnc2c1O (configuration not stated)	1.5µM*	?	?	?	3.7µM*	-22%
c1ccc(Cc2nc(-c3ccccn3)no2)cc1	0%	-22%	?	-7%	0%	13%
Cc1cc(C)n(C2CCN(Cc3cn(-c4ccccc4)nn3)C2)n1 (configuration not stated)	.	.	.	.	.	78%
NC(=O)Cn1cnc2c(oc3nc(C4CCCCC4)c4c(c32)CCC4)c1=O	.	.	.	.	.	-7%
CC(=O)c1ccc(N2CCN(c3ncc(C(F)(F)F)cc3Cl)CC2)cc1	29µM*	?	-13%	-28%	?	405%
SMILES	TDP1 cell noCPT	VP16 counter	ELG1 repair inh	RORgamma inh	DT40 TDP1 CPT	12-LOX inh
CCOC(=O)C(=N/O)/C(C)=N/NC(=O)C(=O)Nc1cc(Cl)ccc1Cl	?	22µM*	?	11µM*	?	150%
CC(C)Cn1cnc2c(c1=O)c1nc3ccccc3nc1n2Cc1ccc2c(c1)OCO2	.	-10%	1%	-7%	.	.
CC(Oc1ccccc1)C(=O)Nc1cnc(-c2cccc(Cl)c2)nc1 (configuration not stated)	.	.	.	.	.	-14%
Cc1ccc(NC(=O)C2CCC(CNS(=O)(=O)c3cccs3)CC2)cc1C (configuration not stated)	15µM*	.	.	.	15µM*	-20%
COc1ccccc1CC(=O)N1CCN(c2cccc(C(F)(F)F)c2)CC1	13µM*	?	-11%	85%	23µM*	?
COc1ccc2c(c1)cc(C(=O)NCCC(=O)Nc1ccc3c(c1)OCCO3)n2C	.	.	.	.	.	0%
Cc1nc2c(=O)oc3ccccc3c2nc1C	.	.	.	.	.	-2%
COc1cccc(-c2cn3nc4c(nc3n2)CCCC4)c1	16µM*	?	?	-21%	-35%	.
OCCOCCn1c(C2CCCN2c2nc(-c3ccc(F)cc3)cs2)nc2cc(Cl)c(Cl)cc21 (configuration not stated)	21µM*	.	.	.	?	-5%
COc1ccc(Cn2c3nc4ccccc4nc3c3c(=O)n(Cc4ccco4)c(C)nc32)cc1	.	-29%	-1%	-100%	.	.
COc1ccc(C(=O)Nc2cc([N+](=O)[O-])ccc2N2CCN(C)CC2)cc1	?	3%	-4%	-6%	11µM*	5%
CCOC(=O)N1CCN(C(=O)C[C@@H]2C[C@@]3(C(=O)OC)CCCCC=C3N(Cc3ccc4c(c3)OCO4)C2=O)CC1	?	.	.	.	?	-13%
NC(c1csc(NC(=O)Nc2cccc(Cl)c2)n1)C1CCCCC1 (configuration not stated)	?	.	.	.	18µM*	?
Cc1cccc(NC(=S)N(CCN2CCOCC2)Cc2cc3cc4c(cc3[nH]c2=O)OCCO4)c1	16µM*	-9%	?	43%	?	-4%
